From PubChem BioAssay (NCATS)
Records with an inconclusive call do not appear. Activity calls are given as the source filed them. Calls follow the shape of the dose curve; as a rule, active = well fitted curve in the direction sought with a large enough effect; inconclusive = small, poorly fitted or top-dose-only effect, or another doubt; inactive = no such curve, though single readings can be large; an effect the other way counts as inactive or inconclusive.

Experiments:
KB-3-1 = test: Cytotoxic Profiling of Annotated Libraries Using Quantitative High-Throughput Screening (AID 1296008); settings: Five cell lines viability, CellTiter-Glo ATP luminescence, 48-72 h; max response: hits give low values; also: nearly all actives have a fitted effect of over 60% in size
How it was run: (§1)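 Compounds were pin-transferred onto cells and incubated 48 or 72 hr at 37 degree Celsius, 95% humidity. CellTiter-Glo was added, plates sat 10 min at room temperature, then ATP-coupled luminescence was imaged as the viability read-out.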

NIH3T3 [1] = test: as above; settings: Five cell lines viability, CellTiter-Glo ATP luminescence, 48-72 h; max response: hits give low values
How it was run: as §1

MCC-13 = test: qHTS assay to identify novel small-molecules to repurpose for Merkel cell carcinoma treatment (AID 1296009); settings: MCC and control cell lines, CellTiter-Glo viability, 72 h; series mostly up to 46 µM; also: nearly all actives have a fitted effect of over 60% in size
How it was run: (§2)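 Viability readout: ATP luminescence (CellTiter-Glo) after 72 hr drug exposure at 37 degree celsius. Dose-response format was 8 points for NPC and 11 points for MIPE; data normalized to in-plate controls.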

MKL-1 = test: as above; settings: MCC and control cell lines, CellTiter-Glo viability, 72 h; series mostly up to 46 µM
How it was run: as §2

MKL-2 = test: as above; settings: MCC and control cell lines, CellTiter-Glo viability, 72 h; series mostly up to 46 µM
How it was run: as §2

UISO = test: as above; settings: MCC and control cell lines, CellTiter-Glo viability, 72 h; series mostly up to 46 µM
How it was run: as §2

WaGa = test: as above; settings: MCC and control cell lines, CellTiter-Glo viability, 72 h; series mostly up to 46 µM
How it was run: as §2

C33A = test: Primary qHTS to identify gynecologic anti-cancer compounds using libraries of approved drugs and bioactive compounds (AID 1345084); settings: Gynecologic cancer cell panel viability, ATPlite luminescence, 48 h; series mostly up to 57.5 µM; also: nearly all actives have a fitted effect of over 55% in size; also: potency is read from the fitted curve at half-maximal effect
How it was run: (§3)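 Cells, 1,000 per well, were allowed to settle for 16 h at 37 C before compound addition. Five concentrations were tested for 48 h, and viability was read by ATPlite luminescence after 15 min at room temperature.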

CASKI = test: as above; settings: Gynecologic cancer cell panel viability, ATPlite luminescence, 48 h; series mostly up to 57.5 µM
How it was run: as §3

Es-2 = test: as above; settings: Gynecologic cancer cell panel viability, ATPlite luminescence, 48 h; series mostly up to 57.5 µM
How it was run: as §3

HeLa = test: as above; settings: Gynecologic cancer cell panel viability, ATPlite luminescence, 48 h; series mostly up to 57.5 µM
How it was run: as §3

Hek293T = test: as above; settings: Gynecologic cancer cell panel viability, ATPlite luminescence, 48 h, control line for the selectivity index; series mostly up to 57.5 µM
How it was run: as §3

JEG-3 = test: as above; settings: Gynecologic cancer cell panel viability, ATPlite luminescence, 48 h; series mostly up to 57.5 µM
How it was run: as §3

OV90 = test: as above; settings: Gynecologic cancer cell panel viability, ATPlite luminescence, 48 h; series mostly up to 57.5 µM
How it was run: as §3

PA-1 = test: as above; settings: Gynecologic cancer cell panel viability, ATPlite luminescence, 48 h; series mostly up to 57.5 µM
How it was run: as §3

MCC-26 = test: qHTS assay to identify novel small-molecules to repurpose for Merkel cell carcinoma treatment (AID 1296009); settings: MCC and control cell lines, CellTiter-Glo viability, 72 h; series mostly up to 46 µM; also: nearly all actives have a fitted effect of over 60% in size
How it was run: as §2

CAOV3 = test: Primary qHTS to identify gynecologic anti-cancer compounds using libraries of approved drugs and bioactive compounds (AID 1345084); settings: Gynecologic cancer cell panel viability, ATPlite luminescence, 48 h; series mostly up to 57.5 µM; also: nearly all actives have a fitted effect of over 55% in size; also: potency is read from the fitted curve at half-maximal effect
How it was run: as §3

NIH3T3 [2] = test: qHTS assay to identify novel small-molecules to repurpose for Merkel cell carcinoma treatment (AID 1296009); settings: MCC and control cell lines, CellTiter-Glo viability, 72 h; at 44.8 µM (top of the series); also: nearly all actives have a fitted effect of over 60% in size
How it was run: as §2

HACAT = test: as above; settings: MCC and control cell lines, CellTiter-Glo viability, 72 h; at 44.8 µM (top of the series) unless noted
How it was run: as §2
% is scaled to controls: 0 for no effect and ±100 for the full control effect.

CC(C)Nc1cccnc1N1CCN(C(=O)c2cc3cc(NS(C)(=O)=O)ccc3[nH]2)CC1
inactive: max response (KB-3-1) -4.88% | max response (NIH3T3 [1]) -1.79% | Potency (MCC-13) | Potency (MKL-1) | Potency (MKL-2) | Potency (UISO) | Potency (WaGa) | Potency (C33A) | Potency (CASKI) | Potency (Es-2) | Potency (HeLa) | Potency (Hek293T) | Potency (JEG-3) | Potency (OV90) | Potency (PA-1)

O=C(c1ccc(F)cc1)C1CCN(CCn2c(=S)[nH]c3ccccc3c2=O)CC1
inactive: max response (KB-3-1) 8.09% | max response (NIH3T3 [1]) -46.6% | Potency (MCC-13) | Potency (MCC-26) | Potency (MKL-1) | Potency (MKL-2) | Potency (C33A) | Potency (CAOV3) | Potency (CASKI) | Potency (Es-2) | Potency (HeLa) | Potency (Hek293T) | Potency (JEG-3) | Potency (OV90)

CC[C@H](c1ccc(O)cc1)[C@@H](CC)c1ccc(O)cc1
inactive: max response (KB-3-1) 5.55% | max response (NIH3T3 [1]) 4.6% | Potency (MCC-13) | Potency (MCC-26) | Potency (MKL-1) | Potency (C33A) | Potency (CAOV3) | Potency (CASKI) | Potency (Es-2) | Potency (HeLa) | Potency (JEG-3) | Potency (PA-1)

O=C1c2cccc3c2[C@H](CCC3)CN1[C@@H]1CN2CCC1CC2
inactive: max response (KB-3-1) -11.9% | Potency (MCC-13) | Potency (MCC-26) | Potency (MKL-1) | Potency (MKL-2) | Potency (UISO) | Potency (WaGa) | Potency (C33A) | Potency (CAOV3) | Potency (CASKI) | Potency (Es-2) | Potency (HeLa) | Potency (Hek293T) | Potency (JEG-3) | Potency (OV90) | Potency (PA-1)

CCOc1ccccc1C(N)=O
inactive: max response (KB-3-1) -15.7% | outcome (NIH3T3 [1]) | Potency (MCC-13) | outcome (NIH3T3 [2]) | Potency (C33A) | Potency (CASKI) | Potency (Es-2) | Potency (HeLa) | Potency (Hek293T) | Potency (JEG-3) | Potency (OV90) | Potency (PA-1)

CCOC(=O)[C@@](C)(N)Cc1ccc(O)c(O)c1
inactive: max response (KB-3-1) -9.02% | outcome (HACAT) | Potency (MCC-13) | Potency (Es-2) | Potency (HeLa) | Potency (Hek293T) | Potency (JEG-3) | Potency (OV90) | Potency (PA-1)

C/C=C/C=N/NC(=O)c1ccncc1
inactive: max response (KB-3-1) -15.9% | max response (NIH3T3 [1]) -0.451% | Potency (MCC-13) | Potency (MCC-26) | Potency (C33A) | Potency (CAOV3) | Potency (CASKI) | Potency (Es-2) | Potency (HeLa) | Potency (Hek293T) | Potency (JEG-3) | Potency (OV90) | Potency (PA-1)

CC(=O)OCC(=O)[C@H]1CC[C@H]2[C@@H]3CCC4=CC(=O)CC[C@]4(C)[C@H]3CC[C@]12C
active: Potency (HeLa) 11.2 µM
inactive: max response (NIH3T3 [1]) 0.692% | outcome (HACAT) | Potency (MCC-13) | Potency (MKL-1) | Potency (MKL-2) | Potency (UISO) | Potency (WaGa) | Potency (C33A) | Potency (CAOV3) | Potency (CASKI) | Potency (Es-2) | Potency (Hek293T) | Potency (JEG-3) | Potency (OV90)

NC(=O)n1c(O)c(C(=O)c2cccs2)c2cc(Cl)ccc21
inactive: max response (NIH3T3 [1]) 0.218% | outcome (HACAT) | Potency (MCC-13) | Potency (MCC-26) | Potency (MKL-1) | Potency (MKL-2) | Potency (C33A) | Potency (CAOV3) | Potency (CASKI) | Potency (Es-2) | Potency (Hek293T) | Potency (JEG-3) | Potency (OV90)
